Measured values from PubChem BioAssay AID1159580 (chemical genetic matrix, 2015).
Hit rate of the full screen: of about 5,500 compounds, about 2,000 (36%) were called active. Inconclusive results (about 18%) are left out. No stated cut-off is given here; in the data, active means normalized growth mostly below about 0.91 (no sharp cut-off); inconclusive means no clear call, values can overlap the other calls; inactive means mostly above about 0.92. This is one part of the list.

Experiment: chemical genetic growth profiling, strain panel (AID 1159580);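 further: tested at 20 µM; growth read once vehicle control cultures reached saturation at 30 °C; 1 = growth at the plate median or of vehicle wells; lower values mean less growth of the strain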
Conditions: growth OD

Measured: normalized growth

CC(=O)[C@H]1CCC2C3C[C@H](C)C4=CC(=O)CC[C@]4(C)C3[C@@H](O)C[C@@]21C (some centres undefined)
inactive: S. cerevisiae deletion strains, locus YJR075W, strain HOC1, hits give low values 0.993 | S. cerevisiae deletion strains, locus YKL009W, strain mrt4, hits give low values 0.991 | S. cerevisiae deletion strains, locus YKL068W, hits give low values 0.977 | S. cerevisiae deletion strains, locus YKL085W, strain MDH1 (second series), hits give low values 0.96 | S. cerevisiae deletion strains, locus YKL085W, strain MDH1, hits give low values 0.96 | S. cerevisiae deletion strains, locus YKL160W, strain elf1, hits give low values 0.956 | S. cerevisiae deletion strains, locus YKL190W, strain CNB1, hits give low values 0.989 | S. cerevisiae deletion strains, locus YKR001C, strain vps1, hits give low values 0.998 | S. cerevisiae deletion strains, locus YKR026C, strain gcn3, hits give low values 0.986 | S. cerevisiae deletion strains, locus YKR091W, strain srl3, hits give low values 0.977 | S. cerevisiae deletion strains, locus YLL001W, strain dnm1, hits give low values 0.947 | S. cerevisiae deletion strains, locus YLL026W, hits give low values 0.99 | S. cerevisiae deletion strains, locus YLL041C, strain sdh2, hits give low values 0.983 | S. cerevisiae deletion strains, locus YLR027C, strain aat2, hits give low values 0.996 | S. cerevisiae deletion strains, locus YLR039C, strain RIC1, hits give low values 0.785 | S. cerevisiae deletion strains, locus YLR058C, strain SHM2, hits give low values 0.98 | S. cerevisiae deletion strains, locus YLR102C, strain apc9, hits give low values 0.975 | S. cerevisiae deletion strains, locus YLR113W, strain HOG1, hits give low values 0.993 | S. cerevisiae deletion strains, locus YLR221C, strain rsa3, hits give low values 0.945 | S. cerevisiae deletion strains, locus YLR258W, strain gsy2, hits give low values 0.986 | S. cerevisiae deletion strains, locus YLR262C, strain YPT6 (second series), hits give low values 0.95 | S. cerevisiae deletion strains, locus YLR262C, strain YPT6, hits give low values 0.901 | S. cerevisiae deletion strains, locus YLR268W, strain sec22, hits give low values 0.995 | S. cerevisiae deletion strains, locus YLR320W, strain mms22, hits give low values 0.961 | S. cerevisiae deletion strains, locus YLR330W, strain CHS5, hits give low values 0.988 | S. cerevisiae deletion strains, locus YLR342W, strain FKS1 (second series), hits give low values 0.99 | S. cerevisiae deletion strains, locus YLR342W, strain FKS1, hits give low values 0.972 | S. cerevisiae deletion strains, locus YLR357W, strain rsc2, hits give low values 0.948 | S. cerevisiae deletion strains, locus YLR370C, strain arc18, hits give low values 0.959 | S. cerevisiae deletion strains, locus YLR371W, strain rom2, hits give low values 0.978 | S. cerevisiae deletion strains, locus YLR384C, strain iki3, hits give low values 0.987 | S. cerevisiae deletion strains, locus YLR418C, strain cdc73, hits give low values 0.97 | S. cerevisiae deletion strains, locus YML016C, strain PPZ1, hits give low values 0.994 | S. cerevisiae deletion strains, locus YML032C, strain rad52, hits give low values 1.01 | S. cerevisiae deletion strains, locus YML120C, strain ndi1, hits give low values 0.95 | S. cerevisiae deletion strains, locus YML124C, strain tub3, hits give low values 0.98 | S. cerevisiae deletion strains, locus YMR058W, strain fet3, hits give low values 0.989 | S. cerevisiae deletion strains, locus YMR078C, strain ctf18, hits give low values 0.96 | S. cerevisiae deletion strains, locus YMR125W, strain sto1, hits give low values 0.954 | S. cerevisiae deletion strains, locus YMR129W, hits give low values 0.983 | S. cerevisiae deletion strains, locus YMR205C, strain PFK2, hits give low values 0.938 | S. cerevisiae deletion strains, locus YMR223W, strain ubp8, hits give low values 0.953 | S. cerevisiae deletion strains, locus YMR231W, strain pep5, hits give low values 0.989 | S. cerevisiae deletion strains, locus YMR307W, strain GAS1, hits give low values 1.04 | S. cerevisiae deletion strains, locus YNL067W, strain RPL9B, hits give low values 0.99 | S. cerevisiae deletion strains, locus YNL071W, strain lat1, hits give low values 0.973 | S. cerevisiae deletion strains, locus YNL153C, strain GIM3, hits give low values 0.997 | S. cerevisiae deletion strains, locus YNL183C, strain NPR1, hits give low values 0.931 | S. cerevisiae deletion strains, locus YNL209W, strain ssb2, hits give low values 0.994 | S. cerevisiae deletion strains, locus YNL233W, strain BNI4, hits give low values 1 | S. cerevisiae deletion strains, locus YNL248C, strain rpa49, hits give low values 0.985 | S. cerevisiae deletion strains, locus YNL250W, strain rad50, hits give low values 0.961 | S. cerevisiae deletion strains, locus YNL271C, strain bni1, hits give low values 0.972 | S. cerevisiae deletion strains, locus YNL298W, strain CLA4, hits give low values 0.986 | S. cerevisiae deletion strains, locus YNL307C, strain MCK1, hits give low values 0.976 | S. cerevisiae deletion strains, locus YNL322C, strain KRE1 (second series), hits give low values 0.982 | S. cerevisiae deletion strains, locus YNR049C, strain mso1, hits give low values 0.985 | S. cerevisiae deletion strains, locus YNR052C, strain pop2, hits give low values 0.986 | S. cerevisiae deletion strains, locus YOL006C, strain TOP1, hits give low values 0.931 | S. cerevisiae deletion strains, locus YOL012C, strain htz1 1.85 | S. cerevisiae deletion strains, locus YOL147C, strain pex11, hits give low values 0.986 | S. cerevisiae deletion strains, locus YOR001W, strain rrp6, hits give low values 1.03 | S. cerevisiae deletion strains, locus YOR061W, strain CKA2, hits give low values 0.982 | S. cerevisiae deletion strains, locus YOR069W, strain VPS5, hits give low values 0.991 | S. cerevisiae deletion strains, locus YOR070C, strain gyp1, hits give low values 0.986 | S. cerevisiae deletion strains, locus YOR080W, strain dia2, hits give low values 0.984 | S. cerevisiae deletion strains, locus YOR083W, strain WHI5, hits give low values 0.972 | S. cerevisiae deletion strains, locus YOR106W, strain vam3, hits give low values 0.955 | S. cerevisiae deletion strains, locus YOR136W, strain idh2, hits give low values 1 | S. cerevisiae deletion strains, locus YOR144C, strain elg1, hits give low values 0.992 | S. cerevisiae deletion strains, locus YOR184W, strain ser1, hits give low values 0.962 | S. cerevisiae deletion strains, locus YOR231W, strain MKK1, hits give low values 0.977 | S. cerevisiae deletion strains, locus YOR265W, strain rbl2, hits give low values 0.988 | S. cerevisiae deletion strains, locus YOR270C, strain vph1, hits give low values 0.933 | S. cerevisiae deletion strains, locus YOR290C, strain snf2, hits give low values 0.895 | S. cerevisiae deletion strains, locus YOR316C, strain cot1, hits give low values 0.979 | S. cerevisiae deletion strains, locus YPL051W, strain arl3, hits give low values 0.983 | S. cerevisiae deletion strains, locus YPL055C, strain LGE1, hits give low values 0.991 | S. cerevisiae deletion strains, locus YPL078C, strain atp4, hits give low values 0.96 | S. cerevisiae deletion strains, locus YPL106C, strain sse1, hits give low values 0.968 | S. cerevisiae deletion strains, locus YPL240C, strain hsp82, hits give low values 0.989 | S. cerevisiae deletion strains, locus YPL241C, strain CIN2, hits give low values 0.995 | S. cerevisiae deletion strains, locus YPL256C, strain CLN2, hits give low values 0.983 | S. cerevisiae deletion strains, locus YPR119W, strain clb2, hits give low values 0.978 | S. cerevisiae deletion strains, locus YPR141C, strain kar3, hits give low values 0.961 | S. cerevisiae deletion strains, locus YPR163C, strain tif3, hits give low values 0.987 | S. cerevisiae deletion strains, locus YPR167C, strain met16, hits give low values 0.984 | S. cerevisiae deletion strains, strain wtn01, hits give low values 0.983 | S. cerevisiae strains, strain wild type, hits give low values 0.994
